Holding throughout (test): DAPPL (digital affinity profiling via proximity ligation, sequencing); 10 mM Tris-HCl pH 7.5, 50 mM NaCl, 1 mM DTT, 4% glycerol, room temperature, 30 min; GST-TFs on glutathione beads, 16-mer random dsDNA library, 0.1% formaldehyde crosslink after washing; high values mean tight binding
Common to all, as to settings: protein: recombinant; tags: N-terminal GST; dsDNA, one strand shown

One experiment concerns the target T1, ERF (Homo sapiens, UniProt P50548 1-548).
T1 sequence: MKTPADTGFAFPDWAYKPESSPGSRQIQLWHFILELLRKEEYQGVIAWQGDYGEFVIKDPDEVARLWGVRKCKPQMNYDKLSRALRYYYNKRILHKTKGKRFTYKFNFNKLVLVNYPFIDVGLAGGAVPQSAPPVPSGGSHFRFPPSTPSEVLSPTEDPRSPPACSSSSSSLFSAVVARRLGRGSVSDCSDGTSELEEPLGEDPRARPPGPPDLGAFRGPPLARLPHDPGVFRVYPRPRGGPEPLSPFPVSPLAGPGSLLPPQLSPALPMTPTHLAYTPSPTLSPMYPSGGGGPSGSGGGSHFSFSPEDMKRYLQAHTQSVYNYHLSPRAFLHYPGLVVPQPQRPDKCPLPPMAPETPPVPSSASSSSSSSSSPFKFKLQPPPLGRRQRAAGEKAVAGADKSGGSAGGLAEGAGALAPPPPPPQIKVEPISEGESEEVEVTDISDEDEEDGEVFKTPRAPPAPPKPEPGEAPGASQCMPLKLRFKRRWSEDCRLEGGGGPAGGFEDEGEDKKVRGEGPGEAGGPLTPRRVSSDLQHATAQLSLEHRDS
A digest of the protocol:
(§1)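 Sequencing on an Illumina NextSeq500 followed washing, crosslinking with 0.1% formaldehyde, proximity ligation (BsaI/T4 ligase, 1 h, 37 °C) and PCR amplification of pools that had been incubated for 30 min at room temperature with 200 nmole of a random double-stranded 16-mer DNA library in Tris/NaCl/DTT/glycerol buffer. Each pool held DNA-barcoded human transcription factors, expressed in yeast as GST fusions and captured on glutathione beads, plus a tag-only sample. Binding signal is a hexamer's read frequency for a factor divided by its frequency in the tag-only sample.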

Another experiment deals with T2, ETV3L (Homo sapiens, UniProt Q6ZN32 1-361).
T2 sequence: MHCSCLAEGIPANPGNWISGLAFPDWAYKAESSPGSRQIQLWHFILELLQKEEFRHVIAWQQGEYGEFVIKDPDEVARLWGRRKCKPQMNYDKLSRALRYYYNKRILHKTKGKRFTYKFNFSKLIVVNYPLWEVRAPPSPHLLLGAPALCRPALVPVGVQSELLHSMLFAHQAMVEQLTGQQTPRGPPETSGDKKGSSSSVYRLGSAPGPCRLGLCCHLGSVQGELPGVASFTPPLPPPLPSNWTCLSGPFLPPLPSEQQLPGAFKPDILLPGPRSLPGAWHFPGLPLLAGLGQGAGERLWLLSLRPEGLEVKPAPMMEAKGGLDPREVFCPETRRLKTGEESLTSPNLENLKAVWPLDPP
In outline:
as §1

For the next experiment, the target named is T3, ETS2 (Homo sapiens, UniProt P15036 1-469).
T3 sequence: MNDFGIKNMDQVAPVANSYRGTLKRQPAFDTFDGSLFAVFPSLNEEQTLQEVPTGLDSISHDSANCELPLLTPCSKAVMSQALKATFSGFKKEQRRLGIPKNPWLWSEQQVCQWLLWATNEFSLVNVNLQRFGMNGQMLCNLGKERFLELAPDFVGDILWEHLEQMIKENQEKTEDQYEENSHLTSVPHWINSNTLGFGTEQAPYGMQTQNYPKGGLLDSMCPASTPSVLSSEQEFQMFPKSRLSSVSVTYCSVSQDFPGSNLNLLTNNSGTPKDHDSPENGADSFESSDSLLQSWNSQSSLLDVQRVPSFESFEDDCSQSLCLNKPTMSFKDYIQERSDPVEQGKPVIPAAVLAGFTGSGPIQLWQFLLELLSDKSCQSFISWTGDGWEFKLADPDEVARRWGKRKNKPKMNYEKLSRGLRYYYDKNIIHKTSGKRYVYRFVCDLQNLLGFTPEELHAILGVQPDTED
In outline: as §1

The target of the next experiment is T4, SPDEF (Homo sapiens, UniProt O95238 1-335).
T4 sequence: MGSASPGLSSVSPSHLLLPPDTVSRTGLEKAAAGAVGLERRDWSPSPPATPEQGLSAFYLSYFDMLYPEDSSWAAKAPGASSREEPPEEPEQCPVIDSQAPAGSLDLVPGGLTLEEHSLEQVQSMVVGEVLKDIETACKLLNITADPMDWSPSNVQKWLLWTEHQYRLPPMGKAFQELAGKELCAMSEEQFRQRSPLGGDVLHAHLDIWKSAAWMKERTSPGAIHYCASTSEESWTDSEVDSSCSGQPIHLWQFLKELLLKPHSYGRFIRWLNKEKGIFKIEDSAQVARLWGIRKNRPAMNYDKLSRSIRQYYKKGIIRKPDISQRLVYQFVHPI
In outline: as §1

The target in the next experiment is T5, ETV7 (Homo sapiens, UniProt Q9Y603 1-341).
T5 sequence: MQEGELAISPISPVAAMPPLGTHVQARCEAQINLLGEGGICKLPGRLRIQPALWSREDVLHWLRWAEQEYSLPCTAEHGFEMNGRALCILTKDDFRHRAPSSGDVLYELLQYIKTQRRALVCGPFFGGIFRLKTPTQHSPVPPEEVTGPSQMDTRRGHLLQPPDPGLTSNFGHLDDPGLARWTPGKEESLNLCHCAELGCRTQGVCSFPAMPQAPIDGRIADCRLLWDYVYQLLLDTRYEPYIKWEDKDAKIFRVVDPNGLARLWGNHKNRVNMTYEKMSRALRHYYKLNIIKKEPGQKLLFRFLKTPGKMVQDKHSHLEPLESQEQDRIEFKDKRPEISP
A digest of the protocol:
as §1

The next experiment has as its target T6, ELF5 (Homo sapiens, UniProt Q9UKW6-2 1-255).
T6 sequence: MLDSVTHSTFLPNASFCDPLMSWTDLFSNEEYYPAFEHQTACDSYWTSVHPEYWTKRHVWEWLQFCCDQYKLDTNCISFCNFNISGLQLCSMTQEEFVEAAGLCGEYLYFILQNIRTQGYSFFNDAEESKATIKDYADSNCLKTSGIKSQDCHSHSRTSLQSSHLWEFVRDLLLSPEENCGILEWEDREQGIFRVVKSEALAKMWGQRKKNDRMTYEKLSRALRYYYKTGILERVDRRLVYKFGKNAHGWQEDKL
In outline:
as §1

Another experiment concerns the target T7, ETV3 (Homo sapiens, UniProt P41162-2 1-143).
T7 sequence: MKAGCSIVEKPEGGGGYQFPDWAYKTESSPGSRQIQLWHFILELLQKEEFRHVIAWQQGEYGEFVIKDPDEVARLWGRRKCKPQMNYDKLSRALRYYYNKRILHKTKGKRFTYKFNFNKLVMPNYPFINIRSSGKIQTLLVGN
In outline:
as §1

Another experiment deals with ETV6 (Homo sapiens, UniProt P41212 1-452). A digest of the protocol:
as §1

Sequence of ETV6 (P41212 whole entry): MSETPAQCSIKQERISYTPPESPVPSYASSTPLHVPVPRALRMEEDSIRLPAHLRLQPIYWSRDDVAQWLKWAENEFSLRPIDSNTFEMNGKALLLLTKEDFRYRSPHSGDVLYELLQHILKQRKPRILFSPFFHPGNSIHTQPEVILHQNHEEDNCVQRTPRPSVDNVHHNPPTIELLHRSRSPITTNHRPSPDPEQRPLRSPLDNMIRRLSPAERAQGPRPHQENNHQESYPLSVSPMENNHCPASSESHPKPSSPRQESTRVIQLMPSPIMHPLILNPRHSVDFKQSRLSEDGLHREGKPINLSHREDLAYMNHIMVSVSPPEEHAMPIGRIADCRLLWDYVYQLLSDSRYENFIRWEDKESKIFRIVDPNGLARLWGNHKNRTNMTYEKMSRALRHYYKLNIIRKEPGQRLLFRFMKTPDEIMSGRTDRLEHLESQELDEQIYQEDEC

CGCCTC: the binding signal with ERF is 1.37 fold enrichment (6-mer frequency, TF over GST control); with ETV3L, 1.49 fold enrichment (6-mer frequency, TF over GST control); with ETS2, 1.27 fold enrichment (6-mer frequency, TF over GST control); with SPDEF, 1.39 fold enrichment (6-mer frequency, TF over GST control); in the experiment with ETV7, 1.26 fold enrichment (6-mer frequency, TF over GST control); in the experiment with ELF5 it was 1.43 fold enrichment (6-mer frequency, TF over GST control). The binding signal with ETV3 was 1.37 fold enrichment (6-mer frequency, TF over GST control); with ETV6 it was 1.42 fold enrichment (6-mer frequency, TF over GST control).

As to ACTCCT, the binding signal with ERF is 1.45 fold enrichment (6-mer frequency, TF over GST control); with ETV3L it was 1.54 fold enrichment (6-mer frequency, TF over GST control); in the experiment with ETS2, 1.52 fold enrichment (6-mer frequency, TF over GST control); with SPDEF, 1.42 fold enrichment (6-mer frequency, TF over GST control); with ETV7, 1.52 fold enrichment (6-mer frequency, TF over GST control); with ELF5, 1.42 fold enrichment (6-mer frequency, TF over GST control). The binding signal is 1.43 fold enrichment (6-mer frequency, TF over GST control) with ETV3 and 1.42 fold enrichment (6-mer frequency, TF over GST control) in the experiment with ETV6.

Regarding ATTTGT, the binding signal in the experiment with ERF was 1.34 fold enrichment (6-mer frequency, TF over GST control); with ETV3L, 1.35 fold enrichment (6-mer frequency, TF over GST control); in the experiment with ETS2 it was 1.36 fold enrichment (6-mer frequency, TF over GST control); with SPDEF, 1.33 fold enrichment (6-mer frequency, TF over GST control); with ETV7, 1.34 fold enrichment (6-mer frequency, TF over GST control); with ELF5 it was 1.26 fold enrichment (6-mer frequency, TF over GST control). Besides, the binding signal is 1.4 fold enrichment (6-mer frequency, TF over GST control) in the experiment with ETV3 and 1.29 fold enrichment (6-mer frequency, TF over GST control) in the experiment with ETV6.

GGGTTT: the binding signal in the experiment with ERF was 1.17 fold enrichment (6-mer frequency, TF over GST control); with ETV3L, 1.1 fold enrichment (6-mer frequency, TF over GST control); with ETS2, 1.1 fold enrichment (6-mer frequency, TF over GST control); with SPDEF, 1 fold enrichment (6-mer frequency, TF over GST control); with ETV7, 1.12 fold enrichment (6-mer frequency, TF over GST control); with ELF5, 1.1 fold enrichment (6-mer frequency, TF over GST control). Besides, the binding signal with ETV3 was 1.18 fold enrichment (6-mer frequency, TF over GST control); with ETV6, 1.07 fold enrichment (6-mer frequency, TF over GST control).

For the sequence TTGTCC, the binding signal with ERF is 1.35 fold enrichment (6-mer frequency, TF over GST control); with ETV3L, 1.43 fold enrichment (6-mer frequency, TF over GST control); in the experiment with ETS2, 1.38 fold enrichment (6-mer frequency, TF over GST control); in the experiment with SPDEF, 1.45 fold enrichment (6-mer frequency, TF over GST control); in the experiment with ETV7 it was 1.25 fold enrichment (6-mer frequency, TF over GST control); with ELF5 it was 1.39 fold enrichment (6-mer frequency, TF over GST control). Further, the binding signal was 1.36 fold enrichment (6-mer frequency, TF over GST control) in the experiment with ETV3 and 1.32 fold enrichment (6-mer frequency, TF over GST control) with ETV6.

In the case of ACATCG, the binding signal with ERF is 1.11 fold enrichment (6-mer frequency, TF over GST control); with ETV3L it was 1.18 fold enrichment (6-mer frequency, TF over GST control); with ETS2, 1.02 fold enrichment (6-mer frequency, TF over GST control); in the experiment with SPDEF, 1.08 fold enrichment (6-mer frequency, TF over GST control); with ETV7, 1.07 fold enrichment (6-mer frequency, TF over GST control); with ELF5, 1.01 fold enrichment (6-mer frequency, TF over GST control). The binding signal is 1.08 fold enrichment (6-mer frequency, TF over GST control) in the experiment with ETV3 and 1.04 fold enrichment (6-mer frequency, TF over GST control) in the experiment with ETV6.
